Measurements as given in article PMC4336329 (PLoS ONE, 2015).
Among all 310,000 compounds or so, about 14,000 (4.5%) showed an effect of 50% or more. The effect is printed as a negative number. What follows is part of a selection rich in strong results, with near analogues and random picks from the rest.

What follows are compounds tested against human ether-à-go-go-related gene (hERG) potassium channel (human, UniProt Q12809) (assay: primary screen, population patch clamp on CHO cells stably expressing hERG; higher = less effect of the substance).
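Further: peak tail current of the secondary pulse compared with the same well before compound.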

human ether-à-go-go-related gene (hERG) potassium channel, sequence (Q12809 whole entry, looked up): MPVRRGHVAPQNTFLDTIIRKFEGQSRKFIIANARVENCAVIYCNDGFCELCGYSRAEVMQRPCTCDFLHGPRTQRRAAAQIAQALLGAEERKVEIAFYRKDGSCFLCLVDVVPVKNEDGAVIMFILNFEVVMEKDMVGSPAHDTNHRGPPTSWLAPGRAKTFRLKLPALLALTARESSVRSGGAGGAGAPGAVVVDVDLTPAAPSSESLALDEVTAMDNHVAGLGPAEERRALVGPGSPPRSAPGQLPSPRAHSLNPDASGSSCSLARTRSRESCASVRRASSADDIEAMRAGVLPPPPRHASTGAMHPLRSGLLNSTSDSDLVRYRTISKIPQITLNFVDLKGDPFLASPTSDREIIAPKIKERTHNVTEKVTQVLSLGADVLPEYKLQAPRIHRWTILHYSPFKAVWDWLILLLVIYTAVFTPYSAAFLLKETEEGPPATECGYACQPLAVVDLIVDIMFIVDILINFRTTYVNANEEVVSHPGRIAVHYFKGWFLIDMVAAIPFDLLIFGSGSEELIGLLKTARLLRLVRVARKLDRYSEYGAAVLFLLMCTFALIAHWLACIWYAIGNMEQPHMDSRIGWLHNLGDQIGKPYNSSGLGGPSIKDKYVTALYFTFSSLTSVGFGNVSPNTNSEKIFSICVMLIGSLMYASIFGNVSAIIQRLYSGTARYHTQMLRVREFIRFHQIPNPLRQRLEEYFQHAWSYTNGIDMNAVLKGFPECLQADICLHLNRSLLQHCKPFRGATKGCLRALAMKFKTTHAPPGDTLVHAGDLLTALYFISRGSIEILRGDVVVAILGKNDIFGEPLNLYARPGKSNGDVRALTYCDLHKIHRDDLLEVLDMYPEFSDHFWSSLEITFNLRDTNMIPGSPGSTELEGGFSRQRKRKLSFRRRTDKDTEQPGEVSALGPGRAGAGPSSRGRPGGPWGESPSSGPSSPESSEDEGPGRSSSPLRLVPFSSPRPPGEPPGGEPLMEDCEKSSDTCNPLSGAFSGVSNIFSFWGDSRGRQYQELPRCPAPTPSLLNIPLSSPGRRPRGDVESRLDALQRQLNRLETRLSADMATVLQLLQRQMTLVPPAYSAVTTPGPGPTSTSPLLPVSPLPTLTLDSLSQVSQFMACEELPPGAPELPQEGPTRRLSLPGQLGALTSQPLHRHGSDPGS

Compound	hERG current change (%, negative = inhibition) at 10uM [%]
CCOC(=O)c1c(N)nn(C(=O)C(C)C)c1-c1ccc(OC)cc1	22.1
CCOc1ccc(-n2c(-c3ccc(Br)cc3)c[n+]3c2CCCCC3)cc1.[Br-]	-77.7
CN(C)S(=O)(=O)c1ccc(Cl)c(NC(=O)COC(=O)/C=C/c2ccc3ccccc3n2)c1	1.53
O=C(CCCN1C(=O)c2ccccc2C1=O)NCCCN1CCOCC1	20.3
Cc1ccc(NC(=O)CNC(=O)c2ccco2)cc1Cl	17
O=C(/C=C/c1ccccc1Cl)NCc1ccccc1	10.2
O=C(O)c1cc2c(cc1NC(=O)c1c(F)cccc1Cl)OCCCO2	5.08
S=C(Nc1ccccc1)N1CCN(C2CCCCC2)CC1	-2.89
CN1CCN(CC(=O)Nc2cc(N(C)C)nc3ccccc23)CC1.Cl	8.25
O=C(c1cc(COc2ccc(F)cc2Cl)on1)N1CCC(c2ccncc2)CC1	-72.5
Fc1ccc(CNC(=S)Nc2ccc(OC(F)F)cc2)cc1	-20.6
COc1ccc(-n2ncc3c2CC(C)(C)CC3NC(=O)c2c(C)cc(=O)oc2C)cc1 (stereo not drawn)	-51.1
CC(=O)C1=C(O)C(=O)N(c2ccc(Br)cn2)C1c1ccccc1[N+](=O)[O-] (stereo not drawn)	20.2
O=C(O)COc1ccc(Cl)cc1Cl	7.53
CC(C)NC(=S)N(CCc1ccncc1)C(C)C	17.3
CCOC(=O)/C=c1\s/c(=C\c2ccc(C(F)(F)F)cc2)c(=O)n1CC(=O)NCc1ccco1	5.47
CCOc1ccc(C2=CSC3=NCCN23)cc1Cl	-22.8
CC1=CN2C(=NC(=O)CC2(C)C(=O)N(CC(=O)NC2CCCC2)Cc2ccccc2)C=C1 (stereo not drawn)	9.32
COc1ccc(N(C(=O)c2ccco2)C(C(=O)NC2CCCC2)c2ccncc2)cc1OC (stereo not drawn)	5.24
CC(=O)Nc1cccc(NC(=O)CSc2ccc(-c3ccco3)nn2)c1	0.763
Cc1sc2ncnc(NCC3CCCO3)c2c1C.Cl (stereo not drawn)	-1.4
O=C(NNC(=O)C1CCN(Cc2cccc(F)c2)CC1)c1cccc(Cl)c1	-8.28
C=CCc1ccc(OCC(O)CN2CCN(Cc3ccc(Cl)cc3)CC2)c(OC)c1.Cl (stereo not drawn)	-75.7

Compound	hERG current change (%, negative = inhibition) at 10uM [%]
CC(C)c1ccc(O)c(NC(=O)c2cccnc2)c1	6.07
O=C(c1cc(-c2ccncc2)nc2ccccc12)N1CCN(c2ccccc2O)CC1	-64.3
CCc1cc2c(NCCC(=O)O)ncnc2s1	4.76
N#Cc1cccc(CN2CCC(=O)N([C@H](CO)c3ccccc3)CC2)c1	-4.9
CCOC(=O)CNC(=O)CNC(=O)c1nn(-c2ccc(OC)c(Cl)c2)c(=O)c2ccccc12	2.21
O=C(Nc1ccnn1C1CCN(C2CCOCC2)CC1)c1cccc(F)c1	-1.9
COc1ccc(-c2nnc(-c3cc4c(ccc5ccccc54)oc3=O)o2)cc1	-8.75
CCN1CCN(C(c2ccc(OC)cc2)C(O)C(=O)c2c[nH]c3ccccc23)CC1 (stereo not drawn)	-69
O=C(Nc1ccc(Cl)cc1)c1ccc2c(=O)n3c(nc2c1)CCCCC3	-32.5
O=C(O)C(=O)O.Oc1ccccc1NCC(O)Cn1ccc2ccccc21 (stereo not drawn)	13.4
COc1cccc(CN2CCN(C(=O)c3cc(-c4cccnc4)nc4ccc(C)cc34)CC2)c1	-12.7
O=C(COC(=O)c1ccco1)NCc1ccc(Cl)cc1	4.21
O=C1NCN(c2ccccc2)C12CCN(c1nnnn1-c1ccccc1)CC2	-11.7
O=C(Cn1cc(C(F)(F)F)ccc1=O)N/N=C/c1ccccc1O	-7.65
O=C(c1cc(COc2ccc(F)cc2Cl)on1)N1CCCCCCC1	0.909
COc1ccc(S(=O)(=O)N2CCOCC2)cc1NC(=O)COC(=O)C1CCC1	-6.23
Cn1c(=O)cc(OCC(=O)N2CCN(c3ccccc3F)CC2)c2ccccc21	-17.5
Cc1nn(C(C)C(=O)NCc2ccccc2F)c(=O)c2nn(-c3ccccc3)c(C)c12 (stereo not drawn)	13.8
O=C(COC(=O)Cc1ccccc1[N+](=O)[O-])NCC1CCCCC1	0.647
Cc1ccc(N2C(=O)CC(NCc3ccc4c(c3)OCO4)C2=O)cc1Cl (stereo not drawn)	-54.8
O=C(CCNC(=O)c1ccc(Br)cc1)NCc1ccccc1F	-13
Cc1cc(-c2ccccc2C(=O)O)on1	17.6
COc1ccccc1CCN=C(N)NS(=O)(=O)c1ccc(C)c(C)c1	9.37

Compound	hERG current change (%, negative = inhibition) at 10uM [%]
Cc1c(C(=O)NCc2ccco2)oc2c(F)cccc12	1.08
COc1ccccc1Nc1nc(N)nc(CN2CCN(c3ccccc3)CC2)n1	-52.9
CCCCOc1ccc(/C=N/Nc2cc(N3CCOCC3)nc(C)n2)cc1	-30.5
O=S(=O)(NCC1CCCO1)c1ccc(NS(=O)(=O)c2ccc(F)cc2)cc1 (stereo not drawn)	14.6
C(=N\N(c1ccccc1)c1ccccc1)/c1ccc2c(c1)OCO2	4.28
CCN1CCN(C(c2cccs2)C(C)NC(=O)NC2CCCCC2)CC1 (stereo not drawn)	-45.5
CCN1CCCC1CNC(=O)c1ccc(Sc2ccccc2Cl)c([N+](=O)[O-])c1 (stereo not drawn)	-64.1
CCN1CCN(C(=O)c2ccc(OCC(=O)Nc3ccc(F)cc3)c(OC)c2)CC1	-14.9
O=S(=O)(c1ccc(Cl)cc1)N1CCN(C2CCN(Cc3ccccc3)CC2)CC1	-71.4
O=C(O)C(=O)O.O=C(c1ccccc1)c1ccc(OCC(O)CNCc2ccc(F)cc2)cc1 (stereo not drawn)	-68.2
CC(=O)c1ccc(OCC(O)CN2CCN(CCO)CC2)cc1.Cl (stereo not drawn)	9.1
COc1ccccc1NC(=O)Cn1cnc2c(nc3n2CCCCC3)c1=O	-11.4
CCN(Cc1ccccc1)C(=O)C1CCN(Cc2sccc2C)CC1.O=C(O)C(=O)O	-44.3
COc1cc(NC(=O)c2cccnc2SC)cc(OC)c1	10.2
Cc1ccc(N2CC(c3nc4ccccc4n3C)CC2=O)cc1 (stereo not drawn)	-21.5
O=C1C(Cl)=C(N2CCOCC2)C(=O)N1c1ccccc1F	20.3
CCS(=O)(=O)N1Cc2ccccc2CC1C(=O)NCCc1c[nH]c2ccccc12 (stereo not drawn)	-0.595
CCN1C(=O)N[C@@H](c2cccc(C(F)(F)F)c2)[C@@H](C(=O)OC)[C@H]1C	-19
CC(C)(C)n1nnnc1C(c1cccs1)N(Cc1cccnc1)Cc1ccccc1Cl (stereo not drawn)	-11.4
Cc1ccc(S(=O)(=O)N2CCCCC2)cc1NC(=O)COC(=O)CNC(=O)c1cc(Cl)cc([N+](=O)[O-])c1	-51.4
COc1ccc(C(=O)N(C)CCCC2CCCC2)cc1OC1CCN(C(C)C)CC1	-68.4
CC(C)n1c(NCc2cccs2)nc2ccccc21	-12.6
CCCCCCCCCC[n+]1cccc(C(=O)N(CC)CC)c1.[Br-]	-0.215

Compound	hERG current change (%, negative = inhibition) at 10uM [%]
COc1ccc(CNCC(O)COc2cccc3c2OC(C)(C)C3)cc1.Cl (stereo not drawn)	-60.5
CCCn1c(NCc2ccc(N(C)C)cc2)nc2ccccc21	-40.2
COc1cc(CNCc2ccccn2)ccc1OCc1ccc(Cl)cc1Cl.Cl	-58.1
CN1CCC(=O)N(CCSc2ccc(Br)cc2)CC1	-25.5
CCOC(=O)C1C(c2ccccc2O)NC(=O)NC1(O)C(F)(F)F (stereo not drawn)	16.9
C=C(C)c1cccc(C(C)(C)NC(=O)NC2CCCC2)c1	15.1
Cc1ccc(Cc2nnc(SCC(=O)Nc3ccc(C)cc3C)[nH]c2=O)cc1	5.33
CCNC(=O)OCC12CC3CC(CC(C3)C1)C2	-5.85
CCOc1ccc(NC(=S)NCCCN2CCN(c3ccc(OC)cc3)CC2)cc1	-70.7
CCOc1ccccc1-c1noc(CCC(=O)Nc2cccnc2)n1	9.94
Cc1ccc(C(C)C)c(OCCCNCc2cccnc2)c1.Cl	-37.5
O=C(c1ccc(F)cc1)N1CCC(C(=O)N2CCN(S(=O)(=O)c3ccccc3Br)CC2)CC1	-32.6
Cc1cc(N)n(-c2nc(-c3cccnc3)nc3ccccc23)n1	-27.4
CC(CCc1ccccc1)NC(=O)c1ccccc1Cl (stereo not drawn)	-4.82
CCOc1ccc(C(C(=O)NC(C)(C)C)N(CCOC)C(=O)CCC(=O)Nc2ccccn2)cc1 (stereo not drawn)	-5.95
COc1ccccc1-c1nnc2sc(COc3ccc(F)cc3)nn12	-74
COc1ccc(/C=C/C(=O)Nc2nc(C)c(C(=O)N(C)C)s2)cc1	3.15
COc1ccc(C2CC(c3ccc(OC)cc3)n3nc(NC(=O)c4cccs4)nc3N2)cc1 (stereo not drawn)	-13.9
CCn1cc(C(=O)NCc2ccccc2OC)c(=O)c2ccc(C)nc21	17.6
CCCCc1nc(Cl)c(C#N)c2c1CCCC2	-14.7
O=C(Nc1cc(S(=O)(=O)N2CCCCC2)ccc1Cl)c1ccncc1	-50.2
